About 79,000 compounds went through this panel and 15% of them were active in at least one assay; those are over-represented in the sample as a whole. A number with no mark means an inactive call. Active and inactive are the calls of the source. Rule as the data show it: active = growth inhibition above about 70%; inactive = the rest.

One experiment in a line: NCI Yeast Anticancer Drug Screen. Data for the rad50 strain (AID 155).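 Also: 0% = growth of vehicle-only cultures of the same strain.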 The following applies: S. cerevisiae rad50 strain growth inhibition; at 5.0 µM (retest, dose inferred, filed as 0.5); stronger effect = higher value. In a few lines:
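Growth of the mutant yeast was measured after compound exposure and referenced to vehicle-treated cultures.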
On to `Cc1cn(C2CC(Br)C(COC(c3ccccc3)(c3ccccc3)c3ccccc3)O2)c(=O)[nH]c1=O` (stereo not drawn), for which the growth inhibition is 10%.
Same read-out and setting: then `CC1CCN(CCOC(=O)C(c2ccccc2)C2C=CCCC2)C1` (stereo not drawn), with 8%; and `C=CC(c1ccccc1)[C@@]1(OC(C)=O)C(=O)C(=O)OC1C1COC(C)(C)O1` (stereo partly drawn), with 62%.
Regarding `CC(C)S(=O)(=O)ON1C(=O)c2ccc(N(C)C)cc2C1=O`, the growth inhibition was 14%.
On the same count and under the same terms, then `CCCC(Sc1ccccc1)c1ccccc1NC(C)=O` (stereo not drawn), with 1%; and `Oc1c(C(Nc2ccccn2)c2ccccc2)ccc2cccnc12` (stereo not drawn), with 8%; and `CC(=O)NC1=C(Cl)C(=O)c2ccccc2C1=O`, with 91% (active).
On the same count and under the same terms, in the case of `CC1OC(c2ccc3c(c2)OCO3)OC1C` (stereo not drawn) it was 1%; in that of `CN(C)CC(CN1CCCC1)C(=O)c1ccccc1` (stereo not drawn), 13%.
On the same count and under the same terms, in the case of `O=S(=O)(O)c1ccc2c(c1)C1C(C3C2C2(Cl)C(Cl)=C(Cl)C3(Cl)C2(Cl)Cl)C2(Cl)C(Cl)=C(Cl)C1(Cl)C2(Cl)Cl` (stereo not drawn) it was -7%; in that of `Cc1cc(Cl)nc2ccc(Cc3ccc4nc(Cl)cc(C)c4c3)cc12`, 4%.
With `CC1CCC2(C)C(CC=C(C=O)C2(O)C=O)C12CO2` (stereo not drawn), the growth inhibition was 99% (active).
With `Cc1c(C)c(C)c(C(=O)c2ccccc2C(=O)NCCSC(C)(C)C)c(C)c1C`, the growth inhibition is 42%.
The same measure, in the same setting: in the case of `O=[N+]([O-])C(=C1Nc2ccccc2N1)C(Cl)=C(Cl)Cl` it was 10%; in that of `CCCCNc1ccc(C(=O)OC2CCN(C)CC2)c(Cl)c1`, 99% (active).
Same read-out and setting: then `CC(C)(C)OC(=O)c1ccc(NCC2=C(Br)C(=O)C=CC2=O)cc1`, with 18%.
As to `N#CC(c1ccc(Cl)cc1)c1ccc([N+](=O)[O-])cc1` (stereo not drawn), the growth inhibition is -12%.
On the same count and under the same terms, in the case of `O=C(CC(=O)c1ccccc1NC1=Cc2ccccc2C(=O)C1=O)C(=O)NC1=C(Cl)C(=O)c2ccccc2C1=O` it was 36%.
The same measure, in the same setting: then `O=S(=O)(Nc1ccc2c3c(cccc13)C=C2)c1ccccc1`, with -1%.
The same measure, in the same setting: then `CC(=O)c1cccc(NC(=O)C(=O)NNc2n[nH]c(=S)n2N)c1`, with 16%.
As to `Nc1ncc(C(=O)c2ccccc2)cc1[N+](=O)[O-]`, the growth inhibition is -142%.
On the same count and under the same terms, in the case of `COc1ccc2cc(C3CCCC3(C)CC(=O)O)ccc2c1` (stereo not drawn) it was 7%; in that of `CNc1ccc(N=O)cc1`, -1%; in that of `S=c1sc2nc(Cl)nc(Cl)c2s1`, 99% (active).
As to `CC(=O)O/C=C1\c2ccccc2CCC1c1ccc2ccccc2c1` (stereo not drawn), the growth inhibition is 7%.
Regarding `CC1(C)C2CCC(C2)C1OC(=O)c1ccccc1C(=O)O` (stereo not drawn), the growth inhibition was -7%.
On to `Cc1cc(=O)oc2c3c(ccc12)OC(c1ccc(Br)cc1)CC3=O` (stereo not drawn), for which the growth inhibition was 28%.
The same measure, in the same setting: then `Cc1cc(N(CCOS(C)(=O)=O)CCOS(C)(=O)=O)ccc1C=Nc1cccc(Cl)c1`, with 10%.
Same read-out and setting: in the case of `CN(C)CCOc1cc2c(c3ccccc13)-c1ccccc1C2O` (stereo not drawn) it was 30%.
Same read-out and setting: then `NC(=S)C(=Nc1ccccc1F)Nc1ccccc1F`, with 2%.
Take `CCCCOc1ccc(NC(=S)Nc2ccc(OCCN(CC)CC)cc2)cc1`: the growth inhibition was -4%.
Still for that read-out and setting: in the case of `CC1CCN(CC(=O)N2c3ccccc3Sc3cc4ccccc4cc32)CC1` it was 4%; in that of `CC(C)C1COC(c2ccc3ccccc3c2-c2c(O[Si](C)(C)C(C)(C)C)ccc3ccccc23)=N1` (stereo not drawn), 20%; in that of `CN(C)c1ccc(/C=C(\C#N)c2cccc(Cl)c2)cc1`, 1%.
Still for that read-out and setting: then `CCN(CC)CCNc1ccc(C)c2oc3ccc(O)cc3c(=O)c12`, with 39%; and `CN(C)CC1CCc2c(ccc3ccccc23)C1=O` (stereo not drawn), with 8%; and `C[C@]12CCC(=O)C=C1CC[C@@H]1[C@@H]2[C@@H](O)C[C@@]2(C)[C@H]1CC[C@]2(O)C(=O)COC(=O)CCC1CCCC1`, with 83% (active).
Still for that read-out and setting: then `O=C(CSc1nnc(Cc2ccccc2)o1)Nc1ccc(Cl)cc1[N+](=O)[O-]`, with 1%; and `Cc1cccc2c1Oc1ccccc1C2N1C(=O)/C(=C/c2ccccc2Cl)SC1=S` (stereo not drawn), with 99% (active).

The experiment is the same for the next values; noted with them: S. cerevisiae rad50 strain growth inhibition; at 50.0 µM (retest, dose inferred, filed as 5.0); stronger effect = higher value.
In the case of `Cc1cn(C2CC(Br)C(COC(c3ccccc3)(c3ccccc3)c3ccccc3)O2)c(=O)[nH]c1=O` (stereo not drawn), the growth inhibition was 97% (active).
Still for that read-out and setting: in the case of `CC1CCN(CCOC(=O)C(c2ccccc2)C2C=CCCC2)C1` (stereo not drawn) it was 34%.
On the same count and under the same terms, then `C=CC(c1ccccc1)[C@@]1(OC(C)=O)C(=O)C(=O)OC1C1COC(C)(C)O1` (stereo partly drawn), with 98% (active); and `CC(C)S(=O)(=O)ON1C(=O)c2ccc(N(C)C)cc2C1=O`, with 35%.
Still for that read-out and setting: then `CCCC(Sc1ccccc1)c1ccccc1NC(C)=O` (stereo not drawn), with 31%; and `Oc1c(C(Nc2ccccn2)c2ccccc2)ccc2cccnc12` (stereo not drawn), with 97% (active).
With `CC(=O)NC1=C(Cl)C(=O)c2ccccc2C1=O`, the growth inhibition was 99% (active).
The same measure, in the same setting: then `CC1OC(c2ccc3c(c2)OCO3)OC1C` (stereo not drawn), with 0%; and `CN(C)CC(CN1CCCC1)C(=O)c1ccccc1` (stereo not drawn), with 24%; and `O=S(=O)(O)c1ccc2c(c1)C1C(C3C2C2(Cl)C(Cl)=C(Cl)C3(Cl)C2(Cl)Cl)C2(Cl)C(Cl)=C(Cl)C1(Cl)C2(Cl)Cl` (stereo not drawn), with 80% (active).
Still for that read-out and setting: then `Cc1cc(Cl)nc2ccc(Cc3ccc4nc(Cl)cc(C)c4c3)cc12`, with 27%; and `CC1CCC2(C)C(CC=C(C=O)C2(O)C=O)C12CO2` (stereo not drawn), with 99% (active).
Consider `Cc1c(C)c(C)c(C(=O)c2ccccc2C(=O)NCCSC(C)(C)C)c(C)c1C`, for which the growth inhibition is 49%.
The same measure, in the same setting: then `O=[N+]([O-])C(=C1Nc2ccccc2N1)C(Cl)=C(Cl)Cl`, with 8%; and `CCCCNc1ccc(C(=O)OC2CCN(C)CC2)c(Cl)c1`, with 96% (active); and `CC(C)(C)OC(=O)c1ccc(NCC2=C(Br)C(=O)C=CC2=O)cc1`, with 98% (active).
On the same count and under the same terms, in the case of `N#CC(c1ccc(Cl)cc1)c1ccc([N+](=O)[O-])cc1` (stereo not drawn) it was 52%.
Still for that read-out and setting: in the case of `O=C(CC(=O)c1ccccc1NC1=Cc2ccccc2C(=O)C1=O)C(=O)NC1=C(Cl)C(=O)c2ccccc2C1=O` it was 92% (active); in that of `O=S(=O)(Nc1ccc2c3c(cccc13)C=C2)c1ccccc1`, 98% (active); in that of `CC(=O)c1cccc(NC(=O)C(=O)NNc2n[nH]c(=S)n2N)c1`, 95% (active).
Take `Nc1ncc(C(=O)c2ccccc2)cc1[N+](=O)[O-]`: the growth inhibition is -110%.
Same read-out and setting: in the case of `COc1ccc2cc(C3CCCC3(C)CC(=O)O)ccc2c1` (stereo not drawn) it was 11%; in that of `CNc1ccc(N=O)cc1`, 90% (active).
Turning to `S=c1sc2nc(Cl)nc(Cl)c2s1`, the growth inhibition is 99% (active).
Same read-out and setting: then `CC(=O)O/C=C1\c2ccccc2CCC1c1ccc2ccccc2c1` (stereo not drawn), with -5%; and `CC1(C)C2CCC(C2)C1OC(=O)c1ccccc1C(=O)O` (stereo not drawn), with 11%.
Still for that read-out and setting: in the case of `Cc1cc(=O)oc2c3c(ccc12)OC(c1ccc(Br)cc1)CC3=O` (stereo not drawn) it was 24%; in that of `Cc1cc(N(CCOS(C)(=O)=O)CCOS(C)(=O)=O)ccc1C=Nc1cccc(Cl)c1`, 80% (active); in that of `CN(C)CCOc1cc2c(c3ccccc13)-c1ccccc1C2O` (stereo not drawn), 96% (active).
`NC(=S)C(=Nc1ccccc1F)Nc1ccccc1F`: the growth inhibition is 85% (active).
`CCCCOc1ccc(NC(=S)Nc2ccc(OCCN(CC)CC)cc2)cc1`: the growth inhibition is 45%.
Still for that read-out and setting: then `CC1CCN(CC(=O)N2c3ccccc3Sc3cc4ccccc4cc32)CC1`, with 15%; and `CC(C)C1COC(c2ccc3ccccc3c2-c2c(O[Si](C)(C)C(C)(C)C)ccc3ccccc23)=N1` (stereo not drawn), with 20%.
Same read-out and setting: then `CN(C)c1ccc(/C=C(\C#N)c2cccc(Cl)c2)cc1`, with -8%; and `CCN(CC)CCNc1ccc(C)c2oc3ccc(O)cc3c(=O)c12`, with 96% (active); and `CN(C)CC1CCc2c(ccc3ccccc23)C1=O` (stereo not drawn), with 68%.
Take `C[C@]12CCC(=O)C=C1CC[C@@H]1[C@@H]2[C@@H](O)C[C@@]2(C)[C@H]1CC[C@]2(O)C(=O)COC(=O)CCC1CCCC1`: the growth inhibition was 91% (active).
In the case of `O=C(CSc1nnc(Cc2ccccc2)o1)Nc1ccc(Cl)cc1[N+](=O)[O-]`, the growth inhibition is 56%.
On the same count and under the same terms, then `Cc1cccc2c1Oc1ccccc1C2N1C(=O)/C(=C/c2ccccc2Cl)SC1=S` (stereo not drawn), with 74% (active).

(Values after PubChem BioAssay (NCI).)
